Assay [1] concerns Vero E6 infected with SARS-CoV-2. Put plainly: morphology score (similarity to uninfected cells); higher = more like uninfected cells. The conditions noted are these: 24 h.
Assay [2] has the same test system. As to the kind of experiment: SARS-CoV-2 infection rate relative to infected DMSO; higher = more infection, active = 60 or less. The settings on record: 24 h.

Among the data in the supplement of paper PMC13380429 are morphology score and SARS-CoV-2 infection rate values, retold here.

SMILES strings stand for the structures.

Turning to `CNC(=O)c1nn(C)c2c1C(C)(C)Cc1cnc(Nc3ccc(N4CCN(C)CC4)cc3)nc1-2` (10 µM), in assay [1], the morphology score is -0.142. The SARS-CoV-2 infection rate in assay [2] is 112% (inactive).

`COc1ccc(C(Cl)=C(c2ccc(OC)cc2)c2ccc(OC)cc2)cc1` [chlorotrianisene] (10 µM) had a morphology score in assay [1] of 0.0843. The SARS-CoV-2 infection rate in assay [2] is 95.5% (inactive).

On to `CNCCC(Oc1ccccc1OC)c1ccccc1` (stereo not given) [nisoxetine] (10 µM), for which the morphology score in assay [1] came to 0.135. The SARS-CoV-2 infection rate in assay [2] is 96.5% (inactive).

In the case of `C[C@H](NC(=O)C(C)(C)Oc1ccc(C(F)(F)F)cn1)[C@@H](Cc1ccc(Cl)cc1)c1cccc(C#N)c1` [taranabant] (10 µM), the morphology score in assay [1] amounted to 0.1. Also, the SARS-CoV-2 infection rate in assay [2] is 101% (inactive).

In assay [1], `CC(C)(C=O)Cc1cc(C(C)(C)C)c(O)c(C(C)(C)C)c1` (10 µM) displayed a morphology score of 0.0771. Also, the SARS-CoV-2 infection rate in assay [2] was 94% (inactive).

`N#C/C(=C\c1ccc(O)c(O)c1)C(=O)NCc1ccccc1` (10 µM) yielded a morphology score in assay [1] of 0.214. Besides, the SARS-CoV-2 infection rate in assay [2] is 98% (inactive).

For `CN1CCc2nc(C(=O)N[C@@H]3C[C@@H](C(=O)N(C)C)CC[C@@H]3NC(=O)C(=O)Nc3ccc(Cl)cn3)sc2C1` [edoxaban] (10 µM), the morphology score in assay [1] was 0.0662. The SARS-CoV-2 infection rate in assay [2] was 94.5% (inactive).

For the compound `CC(C)C[C@@H]1NC(=O)[C@@H](C(C)C)NC(=O)[C@@H]2CCCN2C(=O)[C@@H](CC(=O)O)NC(=O)[C@@H](Cc2c[nH]c3ccccc23)NC1=O` (10 µM), the morphology score in assay [1] was 0.163. The SARS-CoV-2 infection rate in assay [2] is 103% (inactive).

With `COc1cc(CCc2cc(NC(=O)c3ccc(N4CC(C)NC(C)C4)cc3)n[nH]2)cc(OC)c1` (stereo not given) (10 µM), in assay [1], the morphology score is 0.373. In addition, in assay [2], the SARS-CoV-2 infection rate was 79.5% (inactive).

Turning to `O=C1CC[C@@H](C(=O)N2CSC[C@H]2C(=O)O)N1` [pidotimod] (10 µM), the morphology score in assay [1] is -0.145. Moreover, in assay [2], the SARS-CoV-2 infection rate is 116% (inactive).
